This passage reports composite z-score and z-score results from PubChem BioAssay.

Molecules are shown by their SMILES. Calls of active or inactive are those of the source.

Experiment [1] is described as follows: small molecules captured by biotinylated probe aFSTL3 – biochemical, small-molecule microarray, fluorescence 635/667, stem cell growth factor project, primary screen (AID 1064).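 Further: measures binding of the biotinylated anti-FSTL3 antibody to printed compounds.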 Particulars: higher = more signal.
Experiment [2] can be described thus: binders from COS7 lysate, DM2A8 probe, primary screen, torsin A project, cell lysate, small-molecule microarray, fluorescence 635/667 (AID 1065). The conditions noted are these: higher = more signal, COS7 lysate expressing mutant human TOR1A.
A short description of experiment [3]: small molecules captured by biotinylated probe aFGF2 – biochemical, small-molecule microarray, fluorescence 635/667, stem cell growth factor project, primary screen (AID 1067).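 Further: measures binding of biotinylated aFGF2 protein to printed compounds on slides; z-score merges feature fluorescence and signal-to-noise across triplicate slides.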 Particulars: higher = more signal.
Experiment [4] can be described thus: small molecules captured by biotinylated probe aFGF10 – biochemical, small-molecule microarray, fluorescence 635/667, stem cell growth factor project, primary screen (AID 1071).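 Further: score merges 667 nm spot intensity and signal to noise from triplicate slides.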 The conditions noted are these: higher = more signal.
For experiment [5], the target named is Neurogenic locus notch homolog protein 2 (Homo sapiens) (UniProt Q04721). Put plainly: small molecules binding Notch2 protein – biochemical, small-molecule microarray, 635 nm fluorescence, stem cell growth factors, primary screen (AID 1073). The conditions noted are these: higher = more signal.
Neurogenic locus notch homolog protein 2 (Homo sapiens), sequence (Q04721 whole entry, looked up, canonical isoform): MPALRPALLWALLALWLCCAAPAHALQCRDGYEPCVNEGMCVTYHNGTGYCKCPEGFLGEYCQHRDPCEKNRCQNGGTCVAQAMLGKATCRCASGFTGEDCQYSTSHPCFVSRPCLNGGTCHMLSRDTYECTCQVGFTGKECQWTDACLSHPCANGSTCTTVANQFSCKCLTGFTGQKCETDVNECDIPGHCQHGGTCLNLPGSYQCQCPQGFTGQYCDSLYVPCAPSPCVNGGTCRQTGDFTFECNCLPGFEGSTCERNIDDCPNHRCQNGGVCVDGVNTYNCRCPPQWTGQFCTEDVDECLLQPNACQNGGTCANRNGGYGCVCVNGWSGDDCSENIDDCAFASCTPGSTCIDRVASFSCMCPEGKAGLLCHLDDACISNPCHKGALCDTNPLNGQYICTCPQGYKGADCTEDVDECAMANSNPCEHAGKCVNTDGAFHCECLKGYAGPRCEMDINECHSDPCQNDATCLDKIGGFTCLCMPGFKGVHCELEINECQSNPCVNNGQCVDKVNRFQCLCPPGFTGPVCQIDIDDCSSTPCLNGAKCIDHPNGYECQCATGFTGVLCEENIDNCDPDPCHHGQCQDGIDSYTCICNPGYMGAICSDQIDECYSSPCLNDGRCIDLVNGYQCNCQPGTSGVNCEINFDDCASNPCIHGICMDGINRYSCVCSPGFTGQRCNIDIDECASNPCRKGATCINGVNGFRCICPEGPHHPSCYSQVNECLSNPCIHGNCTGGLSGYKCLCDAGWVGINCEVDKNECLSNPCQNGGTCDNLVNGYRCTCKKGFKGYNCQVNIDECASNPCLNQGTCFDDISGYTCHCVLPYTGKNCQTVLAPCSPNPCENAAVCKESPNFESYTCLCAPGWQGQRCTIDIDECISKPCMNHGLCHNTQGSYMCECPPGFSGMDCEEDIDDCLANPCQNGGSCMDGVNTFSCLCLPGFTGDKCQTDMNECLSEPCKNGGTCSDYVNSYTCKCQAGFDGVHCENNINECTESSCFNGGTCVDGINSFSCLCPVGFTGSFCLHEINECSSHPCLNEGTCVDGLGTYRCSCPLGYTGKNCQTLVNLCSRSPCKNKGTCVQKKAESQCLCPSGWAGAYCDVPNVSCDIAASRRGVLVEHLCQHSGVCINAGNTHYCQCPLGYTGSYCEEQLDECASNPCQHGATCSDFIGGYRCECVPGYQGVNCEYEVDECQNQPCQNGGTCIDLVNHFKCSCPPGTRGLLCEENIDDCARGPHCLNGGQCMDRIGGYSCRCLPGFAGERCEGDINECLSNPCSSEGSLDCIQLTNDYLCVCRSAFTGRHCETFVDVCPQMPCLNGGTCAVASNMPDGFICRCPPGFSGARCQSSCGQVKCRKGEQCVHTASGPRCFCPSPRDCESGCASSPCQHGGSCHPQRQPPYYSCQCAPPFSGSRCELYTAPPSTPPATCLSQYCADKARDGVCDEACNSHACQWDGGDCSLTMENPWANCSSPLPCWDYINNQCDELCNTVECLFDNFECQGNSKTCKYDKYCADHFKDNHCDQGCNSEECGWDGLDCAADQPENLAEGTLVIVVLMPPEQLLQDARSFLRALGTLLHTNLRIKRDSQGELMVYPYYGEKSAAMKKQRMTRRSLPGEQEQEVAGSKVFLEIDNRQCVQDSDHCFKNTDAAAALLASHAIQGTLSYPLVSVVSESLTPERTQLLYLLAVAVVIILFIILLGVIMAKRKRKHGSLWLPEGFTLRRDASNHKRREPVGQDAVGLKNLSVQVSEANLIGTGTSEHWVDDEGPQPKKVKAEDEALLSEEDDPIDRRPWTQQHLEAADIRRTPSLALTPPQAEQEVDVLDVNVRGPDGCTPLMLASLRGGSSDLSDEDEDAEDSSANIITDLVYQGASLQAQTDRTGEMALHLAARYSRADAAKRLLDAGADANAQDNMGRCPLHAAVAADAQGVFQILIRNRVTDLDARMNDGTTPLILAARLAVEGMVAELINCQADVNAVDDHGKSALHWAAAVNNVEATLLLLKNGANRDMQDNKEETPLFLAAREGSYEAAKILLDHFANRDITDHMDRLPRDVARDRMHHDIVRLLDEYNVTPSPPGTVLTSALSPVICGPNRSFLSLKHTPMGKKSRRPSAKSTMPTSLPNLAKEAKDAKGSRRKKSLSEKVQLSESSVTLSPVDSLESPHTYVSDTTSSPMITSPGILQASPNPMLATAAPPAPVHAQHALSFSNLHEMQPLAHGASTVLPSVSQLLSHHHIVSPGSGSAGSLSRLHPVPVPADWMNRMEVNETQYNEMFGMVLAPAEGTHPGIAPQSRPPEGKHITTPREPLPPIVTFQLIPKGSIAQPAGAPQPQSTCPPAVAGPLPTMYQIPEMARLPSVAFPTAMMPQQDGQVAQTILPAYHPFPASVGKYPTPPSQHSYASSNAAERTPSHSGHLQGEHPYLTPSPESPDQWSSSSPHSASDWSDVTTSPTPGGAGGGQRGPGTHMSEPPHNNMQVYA
Experiment [6] concerns the target Pro-neuregulin-1, membrane-bound isoform (Homo sapiens) (UniProt Q02297). Put plainly: small molecules binding neuregulin-1 protein – biochemical, small-molecule microarray, fluorescence 635/667, psychiatric disease protein project, primary screen (AID 1075).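 Further: score combines 667 nm spot fluorescence with signal to noise.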 The conditions noted are these: NRG1 binding, 635 nm fluorescence, higher = more signal.
Experiment [7] concerns Neuregulin-1 EGF-like domain. Put plainly: small molecules binding NRG1 EGF domain – biochemical, small-molecule microarray, 635 nm fluorescence, primary screen (AID 1081).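 Further: binding of the protein to compounds printed on small-molecule microarray slides.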 Particulars: higher = more signal.
Experiment [8] can be described thus: FRG1 expression reporter modulators in myotubes – cell-based, C2C12 myotubes, firefly/Renilla luciferase, luminescence, FRG1 inhibition for FSHD, primary screen (AID 1084). The conditions noted are these: FRG1 promoter luciferase, higher = more signal, called active from +8 up or from −8 down.
The nature of experiment [9]: small molecules captured by biotinylated probe aFST – biochemical, small-molecule microarray, fluorescence 635/667, stem cell growth factor project, primary screen (AID 1086).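 Further: score merges 667 nm fluorescence with signal-to-noise of each printed compound spot.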 The conditions noted are these: higher = more signal.
Experiment [10] is described as follows: binders of probe aHhip on microarray, primary screen, stem cell growth factor project, biochemical, small-molecule microarray, fluorescence 635/667 (AID 1087).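 Further: score merges spot fluorescence at 667nm with spot signal to noise ratio.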 The conditions noted are these: higher = more signal.

Pro-neuregulin-1, membrane-bound isoform (Homo sapiens), sequence (Q02297 whole entry, looked up, the tested form may be a part, canonical isoform): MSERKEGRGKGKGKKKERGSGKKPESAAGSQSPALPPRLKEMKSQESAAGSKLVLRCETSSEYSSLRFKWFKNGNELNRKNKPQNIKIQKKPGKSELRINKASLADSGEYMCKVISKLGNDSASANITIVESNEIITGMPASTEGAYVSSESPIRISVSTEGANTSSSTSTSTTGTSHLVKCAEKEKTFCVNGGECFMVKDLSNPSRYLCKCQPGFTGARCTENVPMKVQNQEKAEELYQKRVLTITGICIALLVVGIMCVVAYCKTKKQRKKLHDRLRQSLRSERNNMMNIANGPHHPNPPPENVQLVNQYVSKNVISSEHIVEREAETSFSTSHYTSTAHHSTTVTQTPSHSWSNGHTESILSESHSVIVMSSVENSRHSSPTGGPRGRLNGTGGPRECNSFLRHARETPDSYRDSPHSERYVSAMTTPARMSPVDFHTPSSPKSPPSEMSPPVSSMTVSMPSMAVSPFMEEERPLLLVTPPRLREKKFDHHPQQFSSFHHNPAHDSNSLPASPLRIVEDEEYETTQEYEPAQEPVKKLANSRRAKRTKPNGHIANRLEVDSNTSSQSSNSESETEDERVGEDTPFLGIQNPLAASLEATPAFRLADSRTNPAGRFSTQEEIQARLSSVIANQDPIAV

As to `CC[C@@H]1[C@@H]2C3C(=O)N(CC)C(=O)C3CC(=O)[C@@H]2[C@H](c2ccc(C)cc2)N1S(=O)(=O)c1ccc(C)cc1` (stereo not given in full), the composite z-score in [1] is -0.38; in [2] it was 0.0428; in [3] it was 0.161; in experiment [4], 0.383; in experiment [5] it was 1.56; in [6], 1.37. Besides, the composite z-score is 1.1 in experiment [7], 0.635 in experiment [9] and -0.19 in experiment [10]. Also, in experiment [8], the z-score was -1.04 (inactive).

Take `CC(C)N1CC=CC23O[C@@H]4C=CCOC(=O)[C@@H]4[C@H]2C(=O)N(CCCCCCO)[C@@H]3C1=O` (stereo not given in full): the composite z-score in experiment [1] was -0.895; in experiment [2], -0.775; in experiment [3], -0.237; in [4], 1.07; in experiment [5] it was -0.697; in experiment [6], -0.126. Also, the values for the composite z-score in experiment [7], in experiment [9] and in experiment [10] were 1.47, -0.588 and -0.949, respectively. Besides, in [8], the z-score is 0.213 (inactive).

As to `CCOC(=O)C[C@H]1[C@H](OC(=O)Cc2ccc3c(c2)OCO3)[C@@H](NC(=O)c2ccccc2)c2cc(OCCCO)ccc2N1C(=O)c1ccccc1`, the composite z-score in experiment [1] was -0.23; in experiment [2], 0.122; in experiment [3] it was -0.0687; in experiment [4], 0.346; in [5], 0.228; in experiment [6], -0.109. Also, the composite z-score in [7] is 0.895; in [9] it was 0.0452; in experiment [10], -0.0237. In [8], the z-score was -1.73 (inactive).

Take `COC(=O)C(CC#Cc1ccc2c(c1)[C@]1(C(=O)N2)[C@H](c2ccccc2OCCO)N2[C@H](c3ccccc3)[C@H](c3ccccc3)OC(=O)[C@H]2[C@@H]1C(=O)Nc1nc2ccccc2s1)C(=O)OC`: the composite z-score in experiment [1] is -0.214; in [2] it was 0.675; in experiment [3], 0.0563; in experiment [4] it was 0.605; in [5] it was 1.05; in experiment [6], 1.47. In addition, the composite z-score in experiment [7] is 1.26; in experiment [9], 0.446; in experiment [10], 0.0329. Further, the z-score in experiment [8] is 1.94 (inactive).

In the case of `C=C(C(=O)CC[C@H](OC(=O)c1cccnc1)c1ccc(OCCO)cc1)C(C)C`, the composite z-score was -0.241 in experiment [1]; 1.43 in [2]; 0.0612 in experiment [3]; 0.404 in [4]; 0.539 in experiment [5]; 0.19 in experiment [6]. Moreover, the composite z-score in [7] turned out to be 1.2; in experiment [9], 0.995; in [10] it was 0.0881. Besides, the z-score in [8] was 1.14 (inactive).

Consider `CC(C)(C)N1CC=CC23O[C@@H]4C=CCCOC(=O)C4[C@H]2C(=O)N(CCCO)[C@@H]3C1=O` (stereo not given in full), for which the composite z-score in experiment [1] was 0.248; in experiment [2], -0.527; in experiment [3], -0.181; in experiment [4], -0.642; in [5] it was -1.5; in [6] it was -0.509. Moreover, the composite z-score in experiment [7] is -0.174; in experiment [9] it was -0.383; in experiment [10], -0.0994. Moreover, the z-score in experiment [8] was 0.489 (inactive).

For the molecule `COCCOC(=O)N1C(=O)[C@@]2(c3cc(C#CCNC(N)=O)ccc31)[C@H](c1ccc(OCCO)cc1)N1[C@H](c3ccccc3)[C@H](c3ccccc3)OC(=O)[C@H]1[C@@H]2C(=O)N1CCN(c2ncccn2)CC1`, the composite z-score was 0.496 in experiment [1]; 0.287 in experiment [2]; -0.0478 in [3]; 0.748 in experiment [4]; 1.04 in [5]; 0.37 in [6]. The composite z-score in experiment [7] is 0.482; in experiment [9] it was 0.974; in experiment [10], -0.173. For the same molecule, the z-score in experiment [8] was -0.0699 (inactive).

On to `CC(C)CCC[C@@H](C)[C@H]1CC[C@@]2(C)C3=C(CC[C@]12C)[C@@]1(C)CC[C@H](OC(=O)c2ccc(N)cc2)C(C)(C)C1CC3` (stereo not given in full), for which the composite z-score is -0.219 in [1]; 0.481 in experiment [2]; -0.145 in experiment [3]; 0.448 in experiment [4]; 0.558 in experiment [5]; -0.0202 in [6]. The values for the composite z-score in experiment [7], in experiment [9] and in experiment [10] were 0.649, 0.0576 and -0.406, respectively. Moreover, in [8], the z-score is -1.35 (inactive).

As to `O=C(CS)NCCCCCNC(=O)[C@@H]1C[C@@H]2C(=O)N3CCC[C@H]3C(=O)N2[C@@H]1c1ccc(O)cc1`, the composite z-score in experiment [1] is 0.344; in [2] it was 0.282; in experiment [3] it was -0.0333; in experiment [4], 0.354; in experiment [5], -0.677; in experiment [6], 0.33. Also, the composite z-score in experiment [7] was 1.32; in [9] it was -0.0412; in [10], 0.127. Also, in [8], the z-score is 0.0995 (inactive).

For the molecule `O=C1c2ccccc2[C@](Cc2ccccc2I)(C(=O)NC2CC2)[C@H](c2ccc(CO)cc2)N1Cc1ccccc1Cl`, the composite z-score in experiment [1] is 0.558; in experiment [2], 0.478; in experiment [3], 0.221; in [4], 0.487; in [5], 1.23; in experiment [6] it was 1.36. The results for the composite z-score in experiment [7], in experiment [9] and in [10] were 1.27, 0.496 and -0.105, respectively. Also, in [8], the z-score was -2.71 (inactive).

In the case of `COCCOC(=O)N1C(=O)[C@@]2(c3cc(C#CC4(O)CCCCCC4)ccc31)[C@H](C(=O)N1CCN(c3ncccn3)CC1)[C@H]1C(=O)O[C@H](c3ccccc3)[C@H](c3ccccc3)N1[C@@H]2c1ccc(O)cc1`, the composite z-score in [1] was -0.238; in experiment [2] it was 0.413; in experiment [3] it was 0.0228; in [4], 0.806; in [5], 0.372; in [6], 0.438. Also, the values for the composite z-score in experiment [7], in experiment [9] and in experiment [10] were 1.22, -0.123 and -0.0618, respectively. Further, the z-score in [8] is -0.617 (inactive).

In the case of `COCCOC(=O)N1C(=O)[C@@]2(c3cc(C#CC4(O)CCCCCC4)ccc31)[C@H](C(=O)NC[C@H](O)c1ccccc1)[C@H]1C(=O)O[C@H](c3ccccc3)[C@H](c3ccccc3)N1[C@@H]2c1ccc(OCCO)cc1`, the composite z-score in experiment [1] was -0.38; in [2] it was -0.166; in experiment [3], 0; in [4], 0.353; in experiment [5] it was 0.672; in [6], 0.985. Further, the composite z-score in [7] is 1.14; in [9], 0.409; in experiment [10], -0.0994. For the same molecule, the z-score in experiment [8] is 0.78 (inactive).

`CC1C=C(CCCO)C=C(C(=O)OCCS(C)(=O)=O)C(C(=O)OCCS(C)(=O)=O)=CN1Cc1cccc(OC(F)(F)F)c1` (stereo not given): the composite z-score is -0.228 in experiment [1]; 0.21 in [2]; -0.0379 in experiment [3]; 0.203 in experiment [4]; 0.707 in experiment [5]; 2.08 in [6]. Further, the composite z-score in experiment [7] was 1.14; in experiment [9], 0.106; in experiment [10] it was -0.0645. In experiment [8], the z-score was 0.416 (inactive).

Take `C=C(/C(=C/C[C@@H](OC(C)=O)c1ccccc1OCCO)c1cnc2ccccc2c1)C(C)C`: the composite z-score in experiment [1] is -0.0572; in experiment [2], 1.23; in [3], -0.166; in experiment [4] it was 0.758; in experiment [5], 1.13; in experiment [6], 0.179. The composite z-score in [7] is 0.911; in experiment [9] it was 0.0287; in experiment [10] it was -0.344. Further, in experiment [8], the z-score is -0.698 (inactive).

For the molecule `CCOC(=O)C[C@H]1[C@H](OC(=O)c2cc3ccccc3oc2=O)[C@@H](NC(=O)c2ccc3ccccc3n2)c2cc(OCCCO)ccc2N1C(=O)c1ccc2ccccc2n1`, the composite z-score in experiment [1] was 1.37; in [2], 0.14; in [3], -0.0342; in [4] it was 0.936; in experiment [5], 0.114; in experiment [6] it was -0.0114. In addition, the composite z-score in experiment [7] is 1.06; in [9], 0.787; in experiment [10], 0.177. Further, in experiment [8], the z-score was -0.21 (inactive).
